The entries come from a sample that favours hits as a whole.
FECH inh: blocks human mitochondrial ferrochelatase activity. AID 1671448. calls only at 10 µM (by protocol). P22830. actives 3.3% (n = 20,000). purified FECH, Ni-mesoporphyrin absorbance 550 nm;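 active means enzyme reaction rate more than 3 SD below the solvent-only control wells on the same plate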;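 further: lower slope than DMSO wells means FECH inhibition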
Target sequence (P22830 whole entry, looked up): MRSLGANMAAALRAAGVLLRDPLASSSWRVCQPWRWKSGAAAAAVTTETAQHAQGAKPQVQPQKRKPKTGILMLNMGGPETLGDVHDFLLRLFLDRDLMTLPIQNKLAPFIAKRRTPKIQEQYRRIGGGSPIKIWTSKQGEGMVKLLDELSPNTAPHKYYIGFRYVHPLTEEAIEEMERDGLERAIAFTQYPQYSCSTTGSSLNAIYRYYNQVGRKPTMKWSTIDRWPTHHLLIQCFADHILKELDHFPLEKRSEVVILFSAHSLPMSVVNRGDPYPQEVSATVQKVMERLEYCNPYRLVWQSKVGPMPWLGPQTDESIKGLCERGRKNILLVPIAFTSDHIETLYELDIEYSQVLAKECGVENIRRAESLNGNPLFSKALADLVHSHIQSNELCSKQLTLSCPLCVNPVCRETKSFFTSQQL
An asterisk follows results filed as active; i = inactive; + = active, no number.

SMILES	FECH inh
CCN(CC)c1nc(Nc2ccc(OC)cc2)c2cnn(-c3ccccc3)c2n1	+
CCC(C)NC(=O)CN1C(=O)C2CCCCN2c2ccc(C(=O)N(C)C)cc21 (stereo not drawn)	i
CCCOCCN1CCN(c2ncnc3[nH]ccc23)CC1	i
Cc1ccc(NC(=O)CN2CCCN(Cc3ccc(Cl)cc3)S2(=O)=O)c(C)c1	i
CCC(C)NC(=O)Cn1c(=O)n(CC2CCC(C(=O)N3CCCCC3)CC2)c(=O)c2sccc21 (stereo not drawn)	i
CCc1cc(CN(C)C(CC)C(=O)Nc2ccccc2)on1 (stereo not drawn)	i
C=CCn1cc(CN[C@H](C)c2cccc(OC)c2)c(C)n1	+
Cc1cccc(N2CCN(c3ncc(NS(=O)(=O)c4ccc(F)cc4)cc3C(=O)O)CC2C)c1 (stereo not drawn)	i
CC(C)c1ccc(NC(=O)CN2C(=O)CN(C)C(=O)c3ccccc32)cc1	i
CCc1ccc(C2=C(C)C(=O)N(CC(=O)NC3CCCCC3)S2(=O)=O)cc1	i
CN1C(=O)c2ccccc2Sc2cc(-c3noc(-c4cc5ccccc5oc4=O)n3)ccc21	i
CCN(CC)c1ccc(C(=O)NCc2nc3cccnc3n2CCOC)cc1	i
CCOC(=O)c1ccc(NC(=O)N2CCC3(CCCN(C)C3=O)C2)cc1 (stereo not drawn)	i
CCCCc1cc(=O)[nH]c(-c2ccc(CN3CCC(F)(F)CC3)cc2)n1	i
CCC1=C(c2ccc(OC)cc2)S(=O)(=O)N(CC(=O)Nc2c(C)cccc2CC)C1=O	i
Cc1cccc(N(Cc2nc3nc(C)cc(C)n3n2)C(=O)c2ccccc2)c1	i
Cc1ccc2cc(-c3noc(CCC(=O)N4CCC(C)CC4)n3)c(=O)[nH]c2c1	i
COc1ccc(C(=O)Nc2ccccc2Sc2c(C)c(C)nc3ncnn23)cc1	+
O=C(NCCc1ccccc1)N1CCC(n2cnc3cccnc32)CC1	i
CCC(Oc1ccccc1)C(=O)Nc1ccc(C)c(OCc2cc(=O)n3cccc(C)c3n2)c1 (stereo not drawn)	i
CCCCNC(=O)C1CCC(Cn2c(=O)c3sccc3n(CC(=O)NC(C)CC)c2=O)CC1 (stereo not drawn)	i
Cc1cccc2c(C(=O)N3CCCCC3c3cccnc3)cc(-c3cncnc3)nc12 (stereo not drawn)	i
CC(C)Cc1ccc(S(=O)(=O)N2CCN(c3cc(-c4ccc(F)cc4)ncn3)CC2)cc1	i
Cc1ccc(NC(=O)c2nc3ccccc3n(C)c2=O)c(C)c1	i
Cc1ccc(Nc2cc(C)nc(Nc3ccc(NC(=O)CC(C)C)cc3)n2)cc1	i
SMILES	FECH inh
COc1ccc(NC(=O)C2CCN(c3ccc(-c4cccc(C)c4)nn3)CC2)cc1OC	i
COc1cc(NC(=O)CN2CCCN(Cc3ccc(C)cc3)S2(=O)=O)cc(OC)c1	i
CC(C)Cn1c(CNS(C)(=O)=O)nc2cccnc21	+
COc1cccc(-c2cc(N3CCN(S(=O)(=O)c4cc(Cl)ccc4OC)CC3)ncn2)c1	i
NC(=O)C1CCN(C(=O)CN2c3ccc(Br)cc3-c3ccccc3S2(=O)=O)CC1	i
Cc1cccc(CN2CCCN(CC(=O)Nc3cc(C)cc(C)c3)S2(=O)=O)c1	+
CC(C)C[C@@]1(CO)N[C@H](c2nccn2C)[C@@H]2CN(Cc3ccccc3)C[C@@H]21	i
COc1cccc(Cn2c(CNC(=O)c3ccc(OC)cc3OC)nc3cccnc32)c1	+
COc1cccc(-c2cc(N3CCN(S(=O)(=O)c4ccc(Br)cc4)CC3)ncn2)c1	i
COc1ccc(Cl)cc1S(=O)(=O)NCCn1c(-c2ccccc2)nc2cccnc21	i
COc1ccc(C)cc1NC(=O)N1CCC(n2cnc3cccnc32)CC1	i
Cc1cccc(N(Cc2nc3nc(C)cc(C)n3n2)S(=O)(=O)c2ccccc2)c1	i
Cc1cccc(-c2nc3nc(CN4CCCC4)cc(=O)n3[nH]2)c1	i
CCc1cc(CN(C)C(=O)c2cnon2)on1	i
CCC1=C(c2ccc(OC)cc2)S(=O)(=O)N(CC(=O)Nc2cccc(C)c2C)C1=O	i
COc1ccc(S(=O)(=O)N2CCN(c3nc(C)cc(N4CCCC4)n3)CC2)cc1	i
CCCc1ccc(C2CC(=O)Nc3cc4c(cc32)OCO4)o1 (stereo not drawn)	i
Cc1ccc(NC(=O)CN2CCN(Cc3ccc(Cl)cc3)S2(=O)=O)cc1C	i
O=C(NCCC1COc2ccccc2O1)c1ccc(N2CCSCC2)nc1 (stereo not drawn)	i
CSc1cccc(Nc2nc(SC)nc(-c3ccc(Cl)cc3)c2C#N)c1	i
COc1cccc(C(=O)N(Cc2nc3nc(C)cc(C)n3n2)c2cccc(C)c2)c1	i
Cc1cc(F)cc(-c2c(-c3ccccc3)ncn2CCCO)c1	i
CCN1C(SCC(=O)Nc2ccccc2C)=NS(=O)(=O)c2ccccc21	+
CCc1cccc(C)c1NC(=O)CSC1=NS(=O)(=O)c2ccccc2N1CC	+
Cc1oc(-c2ccccc2Cl)cc1C(=O)NCCN1CCNC1=O	i
COc1ccc(Nc2nc(NCC(C)O)nc3c2cnn3-c2ccccc2)cc1 (stereo not drawn)	+

Compound activity from PubChem BioAssay.
